± gives the standard deviation.
System: MILI (PIWIL2) piRISC loaded with L1MC piRNA (26 nt)
Assay: pre-steady-state target cleavage rate (min^-1); guide: L1MC piRNA 5'p-UAACUAAAUACUAUGCAAGCUGUAGG; MIWI and MILI are mouse PIWI proteins and EfPiwi is from a freshwater sponge; tags in brackets are library labels; higher = faster piRNA-guided slicing of the target
Conditions: auxiliary factor: 500 nM mouse GTSF1
In short: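 Cleave-'n-Seq: a transcribed, DNA-blocked target RNA library (0.1 nM) was mixed with 1 nM active affinity-purified piRISC carrying one synthetic guide, with or without 500 nM GTSF1 partner protein, in HEPES–potassium acetate buffer at 33 °C for 0–8 or 0–960 min. Uncleaved targets were sequenced and normalised to depth and to weakly complementary targets. Three trials were pooled, and k3 was capped at 0.0001 min^-1. The pre-steady-state cleavage rate came from a burst-and-steady-state fit.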

Sequence	pre-steady-state target cleavage rate
UCCUCCAUACAGCUUGCAUAGUAUUUAGUUA	0.171 ± 0.021
UCCUCCUACUGCUUGGAUAGUAUUUAGUUA	0.223 ± 0.016
UCCUGCAACAGCUUGCAUAGUAUUAAGUUA	0.344 ± 0.039
UCCUGGUACAGCUAGCAUAGUAUUUAGUAA	0.201 ± 0.022
UCCUCCUACAGCUUGCAUUGUAUUUAGUUA	0.222 ± 0.014
UCCUCCUACUGCUUGCAUAGUAUUUAGUUA	0.27 ± 0.016
UCCUGCUACAGCUUGCAUAUUAUUUAGUUA	0.11 ± 0.016
UCCUCCUACAGCCUUGCAUAGUAUUUAGUUA	0.262 ± 0.019
UCCUGGUACCGCUUGCAUAGUAUUUAGUUA	0.293 ± 0.037
UCCUCGUACAGCUUGCUUAGUAUUUAGUUA	0.286 ± 0.016
UCCUGCUACAGCAUGCAUAGUAUUUAGUAA	0.277 ± 0.03
UCCUCCUACAGCUAGCAAAGUAUUUAGUUA	0.138 ± 0.014
UCCUGGAUCAGCAUGCAAAGUAUUUAGUUA	0.098 ± 0.011
UCCUGGAAUCAGCUUGCAUAGUAUUUAGUUA	0.278 ± 0.021
UCCUGCUACAGCUUGGAUAGUAUUUUGUUA	0.109 ± 0.019
UCCUGCUACAGCUUGGAUAGUAUUAAGUUA	0.198 ± 0.031
UCCUCCUACAGCUUGGAUAGUAUAUAGUUA	0.195 ± 0.022
UCCUGGAUGUCCUUGCUUAGUAUUUAGUUA	0.0537 ± 0.0095
UCCUGGAUCACCUUGCAUACUAUUUAGUUA	0.0453 ± 0.011
UCCUGGUACAGCUUGCAUAGUAUUUAGUAUA	0.224 ± 0.031

Sequence	pre-steady-state target cleavage rate
UCCUCGUACACCUUGCAUAGUAUUUAGUUA	0.239 ± 0.022
UCCUGGAUCGAGCUUGCAUAGUAUUUAGUUA	0.201 ± 0.016
UCCUGGUACAGCUUGCAUAGUAUUUAGUUUA	0.375 ± 0.028
UCCUCCCACAGCUUGCAUAGUAUUUAGUUA	0.296 ± 0.015
UCCUGGUACUGCUUGCAUAGUAUUUAGUUA	0.174 ± 0.023
UCCUCCUACAGCUUGCAUUGUAAUUAGUUA	0.166 ± 0.013
UCCUGGAUGUCCUUGCAUAGUAGUUAGUUA	0.13 ± 0.036
UCCUCCUACAGCAUGCAUAGUAUUUUGUUA	0.143 ± 0.02
UCCUGGAUCGGCUUGCAUAGUAUUUAGUUA	0.261 ± 0.016
UCCUCCUACAGCUUGCAUGUAUUUAGUUA	0.0804 ± 0.012
UCCUGCUACAGCUAGCAAAGUAUUUAGUUA	0.137 ± 0.012
UCCUGGAUCUGCUUGGAUAGUAUUUAGUUA	0.165 ± 0.019
UCCUCCUACUGCUUGCAUAGUAAUUAGUUA	0.2 ± 0.014
UCCUGGAUCAGCUAUGCAUAGUAUUUAGUUA	0.281 ± 0.019
UCCUGGAACAGCUUCCAAAGUAUUUAGUUA	0.137 ± 0.015
UCCUGGUACAGCUUGGAUAGUAAUUAGUUA	0.226 ± 0.057
UCCUGCUACAGCGUGCAUAGUAUUUAGUUA	0.296 ± 0.02
UCCUGGUUCAGCUAGCAUAGUAUUUAGUUA	0.239 ± 0.026
UCCUCCUACAGGAAGCAUAGUAUUUAGUUA	0.292 ± 0.011
UCCUGGAUGUGCUUGCCUAGUAUUUAGUUA	0.0942 ± 0.011

Same assay, conditions: auxiliary factor: none (no GTSF1)

Sequence	pre-steady-state target cleavage rate
UCCUCCAUACAGCUUGCAUAGUAUUUAGUUA	0.00652 ± 0.002
UCCUCCUACUGCUUGGAUAGUAUUUAGUUA	0.011 ± 0.0023
UCCUGCAACAGCUUGCAUAGUAUUAAGUUA	0.00432 ± 0.0031
UCCUGGUACAGCUAGCAUAGUAUUUAGUAA	0.00371 ± 0.0023
UCCUCCUACAGCUUGCAUUGUAUUUAGUUA	0.00744 ± 0.0019
UCCUCCUACUGCUUGCAUAGUAUUUAGUUA	0.00899 ± 0.0022
UCCUGCUACAGCUUGCAUAUUAUUUAGUUA	0.00413 ± 0.0024
UCCUCCUACAGCCUUGCAUAGUAUUUAGUUA	0.0101 ± 0.0026
UCCUGGUACCGCUUGCAUAGUAUUUAGUUA	0.0123 ± 0.0052
UCCUCGUACAGCUUGCUUAGUAUUUAGUUA	0.00785 ± 0.0024
UCCUGCUACAGCAUGCAUAGUAUUUAGUAA	0.00478 ± 0.0028
UCCUCCUACAGCUAGCAAAGUAUUUAGUUA	0.00428 ± 0.0022
UCCUGGAUCAGCAUGCAAAGUAUUUAGUUA	0.0074 ± 0.0018
UCCUGGAAUCAGCUUGCAUAGUAUUUAGUUA	0.016 ± 0.0034
UCCUGCUACAGCUUGGAUAGUAUUUUGUUA	0.00311 ± 0.003
UCCUGCUACAGCUUGGAUAGUAUUAAGUUA	0.00579 ± 0.002
UCCUCCUACAGCUUGGAUAGUAUAUAGUUA	0.0033 ± 0.0023
UCCUGGAUGUCCUUGCUUAGUAUUUAGUUA	0.00574 ± 0.0022
UCCUGGAUCACCUUGCAUACUAUUUAGUUA	0.00336 ± 0.0028
UCCUGGUACAGCUUGCAUAGUAUUUAGUAUA	0.00565 ± 0.0029

Sequence	pre-steady-state target cleavage rate
UCCUCGUACACCUUGCAUAGUAUUUAGUUA	0.00634 ± 0.0021
UCCUGGAUCGAGCUUGCAUAGUAUUUAGUUA	0.0122 ± 0.0026
UCCUGGUACAGCUUGCAUAGUAUUUAGUUUA	0.0152 ± 0.005
UCCUCCCACAGCUUGCAUAGUAUUUAGUUA	0.00691 ± 0.0024
UCCUGGUACUGCUUGCAUAGUAUUUAGUUA	0.0139 ± 0.0037
UCCUCCUACAGCUUGCAUUGUAAUUAGUUA	0.00423 ± 0.0019
UCCUGGAUGUCCUUGCAUAGUAGUUAGUUA	0.00421 ± 0.002
UCCUCCUACAGCAUGCAUAGUAUUUUGUUA	0.00296 ± 0.0027
UCCUGGAUCGGCUUGCAUAGUAUUUAGUUA	0.0131 ± 0.0022
UCCUCCUACAGCUUGCAUGUAUUUAGUUA	0.00283 ± 0.0027
UCCUGCUACAGCUAGCAAAGUAUUUAGUUA	0.00463 ± 0.0024
UCCUGGAUCUGCUUGGAUAGUAUUUAGUUA	0.0102 ± 0.0026
UCCUCCUACUGCUUGCAUAGUAAUUAGUUA	0.00554 ± 0.0017
UCCUGGAUCAGCUAUGCAUAGUAUUUAGUUA	0.0057 ± 0.0026
UCCUGGAACAGCUUCCAAAGUAUUUAGUUA	0.00525 ± 0.0018
UCCUGGUACAGCUUGGAUAGUAAUUAGUUA	0.00415 ± 0.0029
UCCUGCUACAGCGUGCAUAGUAUUUAGUUA	0.00602 ± 0.0024
UCCUGGUUCAGCUAGCAUAGUAUUUAGUUA	0.0116 ± 0.0027
UCCUCCUACAGGAAGCAUAGUAUUUAGUUA	0.00603 ± 0.0024
UCCUGGAUGUGCUUGCCUAGUAUUUAGUUA	0.012 ± 0.003

— the supplement of paper PMC10338343
